TEAD-YAP inh: TEAD-YAP interaction inhibition | hit rate 1.4% among 640,000 | HEK-TIYL cells, TEAD-Gal4/YAP UAS-luciferase luminescence | AID 1259422 | inhibition, % at 9.12 µM; in the data active means inhibition above about 32%;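 further: 0% = median of test compound wells and 100% = reference inhibitor wells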
MITF primary: blocks human microphthalmia-associated transcription factor; hit rate 0.91% among 650,000; inhibition, % at 2.6 µM; O75030; AlphaScreen MITF homodimerization, bead proximity signal; in the data active means inhibition above about 50%;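 further: 0% = vehicle wells with protein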
GPR151 ag: human GPR151 activation. Q8TDV0. PathHunter beta-arrestin GPR151 cells, luminescence. activation, % at 11.2 µM. hit rate 1% among 650,000; in the data active means activation above about 4.9%;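 further: 0% = median of compound wells and 100% = cells with positive control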
FBW7 act: activators of human E3 ligase FBW7; AlphaScreen FBW7–phospho-cyclin E peptide binding, activator screen; normalized activity (activation), % at 26.1 µM; hit rate 0.13% among 650,000; AID 1259310; in the data active means normalized activity above about 1.9%;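 further: purified mutant Fbw7 with reduced substrate affinity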
GPR151 confirm: human GPR151 activation, confirmation screen; shares compounds with GPR151 ag; GPR151 PathHunter beta-arrestin cells, luminescence, 90 min; % of EA-reagent control over plate median; AID 1508609; activation, % at 11.2 µM; 6,700 tested, under 10 active;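 active means mean percent activation across replicates above the confirmation screen cutoff of 4.91%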
GPR119 ag: GPR119 activation, counter-screen for GPR151 activators | shares compounds with GPR151 ag | GPR119 PathHunter beta-arrestin cells, luminescence, 90 min; 0 = compound-well median, 100 = enzyme-acceptor control | activation, % at 11.2 µM | hit rate 0.3% among 6,700 | AID 1508611;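 active means mean percent activation in the counterscreen above 29.09%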;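 further: counterscreen on off-target GPR119 to flag nonselective hits from the GPR151 activator screen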
Numbers without * were called inactive. This is a sample that favours compounds with a hit; in the whole collection about 3.5% have one here.

`O=C(CN(C(=O)CCC(=O)Nc1ccccn1)C1CCCCC1)NCc1ccc(F)cc1` gave TEAD-YAP inh 5, MITF primary -7, GPR151 ag 1 and FBW7 act 0.
`COCCNC(=O)CN(Cc1ccccc1)S(=O)(=O)c1ccc(C)cc1` gave TEAD-YAP inh -3, MITF primary -1, GPR151 ag 1 and FBW7 act 0.
O=C(NCCc1ccccc1)C(=O)NCC1CCCN1S(=O)(=O)c1cccs1 (stereo not given) was read as TEAD-YAP inh 6, MITF primary 9, GPR151 ag 7.3*, FBW7 act 0, GPR151 confirm -1 and GPR119 ag -10.
For CCOC(=O)c1cccc(NC(=O)CCc2c(C)nc3nc(CN)nn3c2C)c1 the results were TEAD-YAP inh 12, MITF primary 3, GPR151 ag 5.9*, FBW7 act 0, GPR151 confirm -2 and GPR119 ag -20.
Screening Cc1cc(F)ccc1NC(=O)CSc1ccsc1[N+](=O)[O-] returned TEAD-YAP inh 6, MITF primary 14, GPR151 ag 1 and FBW7 act 0.
`COc1ccc(S(=O)(=O)NCc2ccncc2)cc1OC` gave TEAD-YAP inh 8, MITF primary -25, GPR151 ag 5.4*, FBW7 act 0, GPR151 confirm 1 and GPR119 ag -6.
COc1ccc(-c2[nH]ncc2CN[C@@H]2C[C@@H](C(=O)NC(C)C)N(Cc3ccccc3)C2)cc1 was read as TEAD-YAP inh -1, MITF primary 8, GPR151 ag 5.7*, FBW7 act 0, GPR151 confirm 0 and GPR119 ag -4.
Cc1ccc(S(=O)(=O)N2CCCC2CNC(=O)Nc2ccc(Cl)cc2)cc1 (stereo not given) was read as TEAD-YAP inh 4, MITF primary -6, GPR151 ag 6.0*, FBW7 act 0, GPR151 confirm 0 and GPR119 ag -8.
CC(C)c1nnc(NC(=O)c2cc(Cl)ccc2Cl)s1 was read as TEAD-YAP inh -12, MITF primary 6, GPR151 ag 5.1*, FBW7 act 0, GPR151 confirm 1 and GPR119 ag -9.
`Cc1oc(-c2ccc(Cl)cc2)nc1CS(=O)CC(=O)NC(C)C` (stereo not given) gave TEAD-YAP inh 3, MITF primary 6, GPR151 ag 9.4*, FBW7 act 0, GPR151 confirm -1 and GPR119 ag -9.
`C[N+](C)(C)C/C=C1/COCO1` gave TEAD-YAP inh 2, MITF primary 11, GPR151 ag 14*, FBW7 act 0, GPR151 confirm -1 and GPR119 ag -8.
Brc1cccc(OCCCCN2CCNCC2)c1 was read as TEAD-YAP inh 0, MITF primary 48, GPR151 ag 0 and FBW7 act 0.
`O=[N+]([O-])c1ccc(CNC2CCCC2)cc1` gave TEAD-YAP inh -11, MITF primary 12, GPR151 ag 0 and FBW7 act 0.
`Cc1ccccc1C(=O)On1c(-c2ccc(Cl)c([N+](=O)[O-])c2)nc2ccccc2c1=O` gave TEAD-YAP inh 12, MITF primary 4, GPR151 ag 5.8*, FBW7 act 0, GPR151 confirm 0 and GPR119 ag 9.
For O=[N+]([O-])c1cccc(C=Nc2ccc(F)cc2)c1O the results were TEAD-YAP inh 0, MITF primary 0, GPR151 ag 1 and FBW7 act 0.
Screening Cc1ccc(S(=O)(=O)NC2(C(F)(F)F)NC(=O)N(c3ccc(Cl)cc3)C2=O)cc1 (stereo not given) returned TEAD-YAP inh -5, MITF primary -1, GPR151 ag 0 and FBW7 act 0.
`O=C1Nc2ccccc2N(O)N1c1cccc(Br)c1` gave TEAD-YAP inh -3, MITF primary 6, GPR151 ag 7.7*, FBW7 act 0, GPR151 confirm 0 and GPR119 ag 3.
`CSc1ccc(CNC(=O)Cn2nnnc2CN(C)C(C)C)cc1` gave TEAD-YAP inh -3, MITF primary 6, GPR151 ag 1 and FBW7 act 0.
Screening O=C(Cc1ccccc1)N1CCC(=O)N(CC2CC2)CC1 returned TEAD-YAP inh 0, MITF primary 10, GPR151 ag 9.9*, FBW7 act 0, GPR151 confirm 0 and GPR119 ag 1.
